These results are taken from PubChem BioAssay (NCI).

Experiment in all cases: NCI-60 one-dose screen, 48 h (100 = growth as untreated, 0 = no growth, -100 = all killed)
What all share (conditions): 10 µM

Assay [1] relates to SK-MEL-2 melanoma.
Assay [2] has as its system EKVX NSCLC.
Assay [3] has as its system SN12C renal.
Assay [4] has as its system UO-31 renal.
Assay [5] concerns TK-10 renal.
Assay [6] concerns ACHN renal.
Assay [7] relates to CAKI-1 renal.
Assay [8] has as its system A498 renal.
The test system of assay [9] is CCRF-CEM leukemia.
The subject of assay [10] is MOLT-4 leukemia.

The panel holds about 83,000 compounds, 20% with a hit somewhere; the sample as a whole holds those more often.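 Interpretation: 100, growth as untreated; towards 0, rising growth inhibition; 0, no net growth; 0 to -100, cell death. Compounds scoring below 10 were considered active.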 A number with no mark means an inactive call. Activity calls are given as the source filed them.

`CCOc1nc(-c2ccccc2)cc2c(O)c(C(=O)NC(C)C)[nH]c(=O)c12`: the growth in assay [1] is 126%; in assay [2], 105%; in [3], 114%; in [4] it was 80.2%; in [5] it was 133%; in assay [6], 97.6%. The growth in assay [7] is 94.2%; in assay [8], 100%; in [9] it was 58.2%.
In the case of `COc1cc(/C=C/C(=O)c2cc(-c3ccc(F)cc3)ccc2O)cc(OC)c1OC`, the growth was 75.4% in assay [1]; 53% in assay [2]; 74.3% in [3]; 53.1% in assay [4]; 108% in assay [5]; 76.8% in assay [6]. Also, the growth in assay [7] is 60.5%; in [8], 81.8%; in assay [9], -3.16% (active); in assay [10], 26.3%.
`O=C(N/N=C/c1ccccc1O)c1ccccc1`: the growth is -3.08% (active) in assay [1]; 21.7% in assay [2]; 47.2% in [3]; 12.2% in [4]; 46% in assay [5]; 13% in [6]. Further, the growth was 7.12% (active) in assay [7], 71.4% in assay [8], -28.1% (active) in [9] and 14.7% in assay [10].
For `CC1(C)Cc2c(cn(Cc3ccccc3)c2-c2ccccc2)-c2oncc21`, the growth in assay [1] is 102%; in [2] it was 85.2%; in assay [3], 97%; in assay [4] it was 89.7%; in assay [5], 106%; in assay [6] it was 99.9%. The growth is 79.8% in assay [7], 126% in assay [8], 94.2% in [9] and 86.1% in assay [10].
In the case of `O=[N+]([O-])C1CC2C=CC1C2` (centres undefined), the growth in assay [1] is 92.8%; in assay [2], 92.7%; in [3], 102%; in [4] it was 80.8%; in assay [5], 112%; in assay [6], 106%. Moreover, the figures for the growth in [7] and in [8] were 95.1% and 78.2%, respectively.
Turning to `CCN(CC)CCCOC(=O)Nc1ccccc1Cl`, the growth in assay [1] is 101%; in [2], 108%; in [3] it was 102%; in [4], 91.7%; in assay [5] it was 98.9%; in assay [6] it was 108%. The growth was 104% in assay [7], 97.7% in assay [8], 88.4% in [9] and 98% in assay [10].
Turning to `COc1c(C)c(C)c(OC)c2c1[nH]c(=O)c1c3cccnc3cn21`, the growth is 110% in assay [1]; 100% in [2]; 99.5% in assay [3]; 91.2% in assay [4]; 117% in assay [5]; 114% in assay [6]. The growth in assay [7] was 104%; in [8] it was 120%; in assay [9] it was 101%; in assay [10] it was 99.4%.
In the case of `CCN(CC)CC(O)Cc1ccc(OC)cc1` (centres undefined), the growth in assay [1] was 96%; in [2] it was 98.7%; in [3] it was 104%; in assay [4] it was 103%; in assay [5] it was 96.5%; in assay [6] it was 108%. For the same compound, the growth in assay [7] is 101%; in assay [8], 96.7%; in assay [9] it was 98.9%; in [10] it was 95.7%.
Turning to `COc1ccc(C2=Cc3ccc(OC(C)=O)cc3OC2)cc1`, the growth in assay [1] is 97.5%; in [2], 66.2%; in assay [3] it was 87.2%; in assay [4], 49.1%; in assay [5], 102%; in [6] it was 80.8%. For the same compound, the growth is 88.2% in assay [7], 82.2% in assay [8], 70.8% in assay [9] and 44.5% in assay [10].
Turning to `CCOC(=O)C(CCC1=NC(C)(C)CC(C)O1)C(=O)OCC` (centres undefined), the growth in [1] was 34.1%; in assay [2], 107%; in assay [3], 95.7%; in assay [4] it was 77.5%; in [5] it was 101%; in [6], 6.26% (active). Further, the growth in assay [7] is 45.7%; in [8], 106%; in assay [9] it was 111%; in [10], 68.8%.
Turning to `Oc1[nH]c2ccccc2c1/C=c1/cc2c(c(-c3ccc(C(F)(F)F)cc3)n1)=Nc1ccccc1-2`, the growth in assay [1] is 55.3%; in [2], 52.1%; in assay [3], 79.1%; in [4] it was 56.1%; in assay [5], 56.9%; in assay [6] it was 32%. For the same compound, the growth in assay [7] is 48.4%.
Take `Oc1ccc(Cn2cc3c(c2-c2ccccc2)CCc2cnoc2-3)cc1`: the growth is 102% in assay [1]; 80.2% in assay [2]; 91.7% in [3]; 88.8% in [4]; 111% in assay [5]; 90% in assay [6]. Besides, the growth in assay [7] is 81.7%; in [8], 104%; in assay [9], 99.1%; in [10] it was 80.5%.
Consider `O=C(O)c1cc(C(F)(F)F)cc(C(F)(F)F)c1`, for which the growth in assay [1] was 97.1%; in assay [2], 105%; in assay [3], 104%; in assay [4], 77.8%; in assay [5], 135%; in [6] it was 105%. Besides, the growth in [7] was 99.6%; in assay [8] it was 84.4%; in [9], 102%; in assay [10] it was 95%.
